Our source for the cell number and H1.0 immunofluorescence intensity values is the supplement of paper PMC7156485.

Holding throughout (conditions): concentration: 10 µM; 24 h
Experiment [1] deals with HCC1569. Put plainly: cell number relative to DMSO (% of DMSO); higher = more cells (less growth inhibition / toxicity). The essentials: (§1)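 Compounds were applied at 10 µM for 24 h at 37 °C, in triplicate, to HCC1569 and TDF cells. The cells were then fixed and stained for H1.0, and nuclei were counterstained with DAPI. Nuclear H1.0 intensity or cell number is reported relative to the plate control as a percent, taking the median of replicates. Smoothing for positional effects was applied to HCC1569 values only.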

Experiment [2] has as its system TDF. The description is as above. The essentials:
as §1

For experiment [3], the system named is TDF. The experiment in a line: H1.0 immunofluorescence intensity relative to DMSO (% of DMSO); higher = stronger H1.0 induction, active = 120 or more. The essentials:
as §1

The subject of experiment [4] is HCC1569. Put plainly: H1.0 immunofluorescence intensity relative to DMSO (% of DMSO); higher = stronger H1.0 induction, active = 140 or more. The essentials: as §1

± gives the standard deviation of the averaged measurements.
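Throughout, for H1.0 immunofluorescence intensity relative to DMSO: TDF is a line of transformed human dermal fibroblasts of mesenchymal origin.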
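Throughout, for cell number relative to DMSO: TDF denotes transformed human dermal fibroblasts of mesenchymal origin.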

`CC1(C)CC(NC(=O)C(=O)Nc2ccc(Cl)cc2)CC(C)(C)N1`: the figures for the cell number in the experiment with HCC1569 [1] and in the experiment on TDF [2] were 104 and 107, respectively. The H1.0 immunofluorescence intensity with TDF [3] was 91 (inactive); in the experiment on HCC1569 [4] it was 99.1 (inactive).

`O=C1CC(c2ccccc2)Oc2cc(O)cc(O)c21` (stereo not given) [Pinocembrin]: the values for the cell number with HCC1569 [1] and in the experiment on TDF [2] were 106 and 100, respectively. The H1.0 immunofluorescence intensity was 99 (inactive) with TDF [3] and 91.1 (inactive) with HCC1569 [4].

As to `COC(=O)C1=C(C)NC(C)=C(C(=O)OC)C1c1ccccc1[N+](=O)[O-]` [Nifedipine], the cell number was determined as 99.06 ± 0.47 in the experiment with HCC1569 [1] and 102 ± 7 in the experiment on TDF [2]. Besides, the H1.0 immunofluorescence intensity in the experiment on TDF [3] is 94.7 (inactive); with HCC1569 [4] it was 104 (inactive).

Regarding `CC1(C)CCCC2(C)C1CCC1(C)OC(=O)CC12` [(3aR)-(+)-Sclaerolide], the cell number in the experiment with HCC1569 [1] was found to be 99; in the experiment with TDF [2], 105. Besides, the H1.0 immunofluorescence intensity with TDF [3] is 92.9 (inactive); in the experiment with HCC1569 [4], 84.9 (inactive).

Regarding `CCC=CCC=CCC=CCCCCCCCC(=O)O` [Linolenic acid], the cell number in the experiment on HCC1569 [1] was found to be 104 ± 3.3; in the experiment on TDF [2], 98.7 ± 9. Besides, the values for the H1.0 immunofluorescence intensity with TDF [3] and in the experiment with HCC1569 [4] were 101 (inactive) and 97.6 (inactive), respectively.

Regarding `CN1CCN(CCCCN2C(=O)CN(/N=C/c3ccc(-c4ccc(Cl)cc4)o3)C2=O)CC1.Cl.Cl`, the cell number turned out to be 98.2 with HCC1569 [1] and 102 with TDF [2]. The H1.0 immunofluorescence intensity in the experiment with TDF [3] is 92.6 (inactive); with HCC1569 [4], 115 (inactive).

Take `CC1C(NC(=O)C(=NOC(C)(C)C(=O)O)c2csc(N)n2)C(=O)N1S(=O)(=O)O` (stereo not given) [Aztreonam]: the cell number in the experiment with HCC1569 [1] and with TDF [2] was 105 throughout. The H1.0 immunofluorescence intensity was 93.1 (inactive) in the experiment on TDF [3] and 103 (inactive) with HCC1569 [4].

With `C1CCC(C(CC2CCCCN2)C2CCCCC2)CC1.O=C(O)C=CC(=O)O` (stereo not given), the cell number with HCC1569 [1] stood at 19; in the experiment with TDF [2] it was 5.25. For the same compound, the H1.0 immunofluorescence intensity with TDF [3] was 273 (active); in the experiment with HCC1569 [4], 117 (inactive).

In the case of `CCCCCCCC/C=C\CCCCCCCC(=O)NCc1ccc(O)c(OC)c1` [(9Z)-N-(4-hydroxy-3-methoxybenzyl)-9-octadecenamide], the cell number in the experiment with HCC1569 [1] was 40.4; in the experiment on TDF [2], 91.5. Moreover, the H1.0 immunofluorescence intensity in the experiment with TDF [3] was 95.2 (inactive); with HCC1569 [4] it was 171 (active).

For the compound `C=CC1CN2CCC1CC2C(O)c1ccnc2ccc(OC)cc12.Cl.O.O` (stereo not given), the results for the cell number with HCC1569 [1] and in the experiment on TDF [2] were 99.036 ± 0.095 and 99.4 ± 3.1, respectively. Moreover, the H1.0 immunofluorescence intensity is 98.1 (inactive) with TDF [3] and 92.6 (inactive) in the experiment with HCC1569 [4].

With `CC(=O)c1ccc2c(c1)[C@H](NC(=O)c1ccc(F)c(Cl)c1)[C@H](O)C(C)(C)O2`, the cell number with HCC1569 [1] turned out to be 97.4; in the experiment with TDF [2], 98. In addition, the H1.0 immunofluorescence intensity with TDF [3] was 104 (inactive); in the experiment with HCC1569 [4], 99.5 (inactive).

In the case of `CCCCCCCCCCCCCCCC(=O)OC1C(SC)OC(C(NC(=O)C2CC(CCC)CN2C)C(C)Cl)C(O)C1O.Cl` (stereo not given) [Clindamycin palmitate.HCl], the cell number in the experiment on HCC1569 [1] turned out to be 96.5; in the experiment on TDF [2] it was 101. The H1.0 immunofluorescence intensity in the experiment on TDF [3] was 93.3 (inactive); in the experiment with HCC1569 [4], 106 (inactive).

Turning to `CC(=O)Nc1ccc(NC(=S)NC(=O)c2ccc(C(C)(C)C)cc2)cc1` [p53 Activator (Tenovin-1)], the figures for the cell number in the experiment on HCC1569 [1] and in the experiment on TDF [2] were 96.5 and 91.1, respectively. In addition, the H1.0 immunofluorescence intensity was 104 (inactive) in the experiment on TDF [3] and 153 (active) with HCC1569 [4].

Turning to `CCOC(=O)[C@@H](N)CCC(=O)N[C@@H](CSCc1ccccc1)C(=O)N[C@@H](C(=O)OCC)c1ccccc1`, the cell number in the experiment with HCC1569 [1] worked out at 97.6; in the experiment on TDF [2] it was 100. Besides, the H1.0 immunofluorescence intensity in the experiment on TDF [3] is 92.9 (inactive); in the experiment with HCC1569 [4], 109 (inactive).

Consider `COc1ccc(-c2ccc3c(N4CCOCC4)nc(N4CC(C)OC(C)C4)nc3n2)cc1CO` (stereo not given), for which the values for the cell number in the experiment on HCC1569 [1] and with TDF [2] were 73 and 78.1, respectively. The H1.0 immunofluorescence intensity in the experiment with TDF [3] is 87.6 (inactive); with HCC1569 [4] it was 164 (active).

With `Nc1sc2c(c1C(=O)c1ccc(Cl)cc1)CCCC2`, the cell number in the experiment with HCC1569 [1] is 102; with TDF [2] it was 96.8. For the same compound, the H1.0 immunofluorescence intensity in the experiment on TDF [3] is 95 (inactive); with HCC1569 [4], 98.9 (inactive).

`C[C@H]1C[C@H]2[C@@H]3CCC4=CC(=O)C=C[C@]4(C)[C@@]3(F)[C@@H](O)C[C@]2(C)[C@@]1(O)C(=O)COP(=O)([O-])[O-].[Na+].[Na+]`: the cell number with HCC1569 [1] is 97.2; with TDF [2], 106. The values for the H1.0 immunofluorescence intensity with TDF [3] and with HCC1569 [4] were 83.8 (inactive) and 111 (inactive), respectively.

Consider `CN(C)CCn1cc(S(=O)(=O)c2cccc(F)c2)c2cccnc21`, for which the figures for the cell number with HCC1569 [1] and in the experiment on TDF [2] were 99.5 and 74.4, respectively. The values for the H1.0 immunofluorescence intensity with TDF [3] and in the experiment with HCC1569 [4] were 127 (active) and 111 (inactive), respectively.

As to `Cl.Cl.NCCNc1ncc(C(N)=O)c(Nc2cccc(C(F)(F)F)c2)n1.O.O` [Syk Inhibitor II], the cell number in the experiment with HCC1569 [1] was determined as 82.1; in the experiment on TDF [2] it was 84.7. Moreover, the H1.0 immunofluorescence intensity with TDF [3] is 88.2 (inactive); in the experiment with HCC1569 [4], 148 (active).

Take `O=C1c2c(O)cc(O)cc2O[C@H](c2cc(O)c(O)c(O)c2)[C@H]1O`: the results for the cell number in the experiment with HCC1569 [1] and with TDF [2] were 95.8 and 99.5, respectively. The H1.0 immunofluorescence intensity in the experiment with TDF [3] is 98.9 (inactive); with HCC1569 [4], 93.3 (inactive).

For the compound `C[N+]1(C)CCCC1C(=O)[O-].Cl` (stereo not given), the cell number in the experiment with HCC1569 [1] is 96.1; in the experiment with TDF [2] it was 115. Further, the figures for the H1.0 immunofluorescence intensity with TDF [3] and with HCC1569 [4] were 95.9 (inactive) and 109 (inactive), respectively.

As to `CNc1nccc(-c2cccnc2Oc2cc(C(=O)Nc3cccc(C(F)(F)F)c3)ccc2C)n1`, the figures for the cell number in the experiment on HCC1569 [1] and in the experiment on TDF [2] were 82.3 and 103, respectively. Moreover, the H1.0 immunofluorescence intensity is 92.9 (inactive) in the experiment with TDF [3] and 102 (inactive) in the experiment on HCC1569 [4].

Consider `CCc1ccc(CCOc2ccc(CC3SC(=O)NC3=O)cc2)nc1` (stereo not given) [Pioglitazone], for which the cell number in the experiment on HCC1569 [1] stood at 102; in the experiment with TDF [2], 105. Besides, the H1.0 immunofluorescence intensity in the experiment with TDF [3] is 94.2 (inactive); in the experiment with HCC1569 [4], 102 (inactive).

`CCCCCC(O)C=CC1C(O)CC(O)C1CC=CCCCC(=O)O` (stereo not given) [Dinoprost]: the cell number in the experiment with HCC1569 [1] is 100; with TDF [2], 106. Also, the H1.0 immunofluorescence intensity is 93.2 (inactive) in the experiment with TDF [3] and 109 (inactive) with HCC1569 [4].

Take `CN1CCN(C2=Nc3cc(F)ccc3Cc3ccccc32)CC1` [Fluperlapine]: the cell number was 104 with HCC1569 [1] and 102 with TDF [2]. In addition, the H1.0 immunofluorescence intensity in the experiment with TDF [3] was 100 (inactive); in the experiment with HCC1569 [4], 118 (inactive).
